Reference: the supplement of paper PMC10646978
± gives the standard deviation.

Key:
Conditions in all cases: modulator concentration 10 µM
[1] = system: RAW-Dual (murine macrophage reporter line); experiment: NF-kB reporter (SEAP) activity fold change vs agonist alone; higher = enhanced NF-kB activity
How it was run: (§1)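 In 384-well plates holding 50 000 RAW-Dual murine macrophage reporter cells per well, compound at 10 μM final was pre-incubated for 1 hour at 37 °C, after which a PRR agonist was added overnight. Supernatant SEAP read with QUANTI-Blue at 620 nm absorbance reported NF-κB, and Lucia luciferase read with QUANTI-Luc luminescence reported IRF. Fold change values come from dividing each reporter signal by the mean of agonist-only control wells on the same plate, averaged over replicate plates with propagated errors.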

[2] = system: RAW-Dual (murine macrophage reporter line); experiment: IRF reporter (Lucia luciferase) activity fold change vs agonist alone; higher = enhanced IRF activity
How it was run: as §1

[3] = system: RAW-Dual (murine macrophage reporter line); experiment: viability score (confluency relative to resting cells, overnight) (fraction); higher = more viable, active = viable (0.7 or more)
How it was run: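 Overnight exposure to 10 μM final compound was carried out on RAW-Dual macrophages in 384-well plates. IncuCyte software generated two confluency masks over all wells imaged with IncuCyte. The viability score gives confluency in relation to resting cells. A compound met the cutoff if each mask exceeded 70% of resting cells.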

[4] = agonist: CpG ODN 1826 0.5 ug/mL

Row | SMILES | NF-kB reporter [1, 4] | NF-kB reporter ([1]; agonist: LPS 0.1 ug/mL) | NF-kB reporter ([1]; agonist: MPLA […]) | IRF reporter ([2]; agonist: 3'3'-cGAMP 10 ug/mL) | IRF reporter ([2]; agonist: LPS 0.1 ug/mL) | IRF reporter ([2]; agonist: MPLA […]) | viability score [3]
1 | COc1ccccc1N1CCN(CC(O)COc2cccc3ccccc23)CC1 (stereo not drawn) | 0.878 ± 0.22 | 1.21 ± 0.2 | 0.711 ± 0.04 | 0.719 ± 0.026 | 1.6 ± 0.14 | 1.35 ± 0.13 | 0.967 (active)
2 | O=c1cc(-c2ccc(O)cc2)oc2cc(OC3OC(CO)C(O)C(O)C3O)cc(O)c12 (stereo not drawn) | 1.14 ± 0.11 | 1.06 ± 0.072 | 1.05 ± 0.022 | 0.911 ± 0.094 | 0.966 ± 0.05 | 1.01 ± 0.086 | 0.998 (active)
3 | CCCCCCOc1ccc(N2C(=O)CC(N3CCN(Cc4ccc5c(c4)OCO5)CC3)C2=O)cc1 (stereo not drawn) | 0.919 ± 0.073 | 1.07 ± 0.075 | 0.9 ± 0.055 | 0.929 ± 0.032 | 1.38 ± 0.17 | 1.32 ± 0.12 | 0.991 (active)
4 | CC(=NN1CCN(Cc2cccc3ccccc23)CC1)c1ccc(O)cc1 | 0.841 ± 0.062 | 0.886 ± 0.079 | 0.988 ± 0.026 | 0.849 ± 0.031 | 0.946 ± 0.1 | 0.963 ± 0.14 | 0.996 (active)
5 | COc1c(-c2ccc3cc(NS(C)(=O)=O)ccc3c2)cc(-n2ccc(=O)[nH]c2=O)cc1C(C)(C)C | 0.43 ± 0.1 | 1.02 ± 0.056 | 0.827 ± 0.093 | 0.774 ± 0.043 | 1.2 ± 0.29 | 1.2 ± 0.15 | 1.01 (active)
6 | FC(F)(F)c1ccnc(NC2CCN(c3ncnc4c3CCCC4)CC2)n1 | 0.884 ± 0.083 | 1.35 ± 0.11 | 1.86 ± 0.081 | 1.21 ± 0.069 | 1.65 ± 0.16 | 1.59 ± 0.18 | 0.318 (inactive)
7 | Cc1cc2ncn(CC3CCN(C(=O)COc4ccc(F)cc4)CC3)c2cc1C.O=C(O)C(=O)O | 0.724 ± 0.07 | 1.06 ± 0.1 | 0.931 ± 0.047 | 0.908 ± 0.064 | 0.916 ± 0.09 | 0.814 ± 0.26 | 1 (active)
8 | O=S1(=O)Nc2c(ccc3cccnc23)-c2ccccc21 | 0.603 ± 0.086 | 1.38 ± 0.1 | 2.34 ± 0.22 | 15 ± 0.57 | 0.755 ± 0.23 | 0.29 ± 0.079 | 0.671 (inactive)
9 | O=C(C1COCC(=O)N1Cc1ccccc1)N1CCN(c2cccc(Cl)c2)CC1 (stereo not drawn) | 1.01 ± 0.05 | 1.09 ± 0.089 | 1.08 ± 0.064 | 1.01 ± 0.051 | 1.24 ± 0.075 | 1.29 ± 0.11 | 1.01 (active)
10 | Cc1c(NC(=S)NC(=O)c2ccccc2[N+](=O)[O-])cccc1-c1nc2ccccc2o1 | 0.898 ± 0.074 | 1 ± 0.073 | 1.05 ± 0.11 | 0.649 ± 0.093 | 1.04 ± 0.15 | 1.07 ± 0.31 | 1 (active)
11 | O=C(CSc1ccc2ccccc2n1)NC1=NCCS1 | 0.89 ± 0.051 | 0.986 ± 0.062 | 0.972 ± 0.06 | 0.968 ± 0.033 | 1.2 ± 0.077 | 0.958 ± 0.23 | 1.01 (active)
12 | Cc1cc(C)n2nc(C(=O)NN=Cc3ccc(N(C)C)cc3)nc2n1 | 1.1 ± 0.069 | 1.09 ± 0.067 | 0.934 ± 0.084 | 0.996 ± 0.033 | 1.37 ± 0.11 | 1.3 ± 0.25 | 1.01 (active)
13 | CCCCCN(CCCCC)C(=O)C(CCC(=O)[O-])NC(=O)c1ccc(Cl)c(Cl)c1 (stereo not drawn) [Prestw-915] | 1.02 ± 0.064 | 0.954 ± 0.096 | 0.901 ± 0.064 | 1.1 ± 0.073 | 1.55 ± 0.17 | 1.29 ± 0.14 | 0.832 (active)
14 | COc1ccc(-c2csc(NC(=O)C3CC3)n2)cc1 | 1.1 ± 0.064 | 0.958 ± 0.078 | 1.05 ± 0.032 | 0.876 ± 0.032 | 1.05 ± 0.08 | 1.13 ± 0.26 | 0.988 (active)
